From PubChem BioAssay (Tox21)
Activity calls are given as the source filed them. Calls follow the shape of the full dose curve.

Biological target: Acetylcholinesterase (Homo sapiens) (UniProt P22303)
Assay: Acetylcholinesterase (AChE) small molecule antagonists: enzyme-based qHTS assay with human liver microsomes (AID 1347399); also: nearly all actives have a fitted effect of over 60% in size
Details: Potency: qHTS inhibition; outcome: qHTS inhibition; series mostly up to 115 µM; activity change, negative = inhibition: at the top concentration
Summary of the method: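 Recombinant human AChE (50 mU/mL in the enzyme mix) and human liver microsomes (0.25 mg/mL final) were preincubated with compound and NADPH (0.25 mg/mL final) for 30 min at 37 C. Acetylthiocholine/DTNB was then added; thiocholine was read colorimetrically after 10 min at room temperature.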
% is scaled to controls: 0 for no effect and ±100 for the full control effect.

Acetylcholinesterase (Homo sapiens), sequence (P22303 whole entry, looked up): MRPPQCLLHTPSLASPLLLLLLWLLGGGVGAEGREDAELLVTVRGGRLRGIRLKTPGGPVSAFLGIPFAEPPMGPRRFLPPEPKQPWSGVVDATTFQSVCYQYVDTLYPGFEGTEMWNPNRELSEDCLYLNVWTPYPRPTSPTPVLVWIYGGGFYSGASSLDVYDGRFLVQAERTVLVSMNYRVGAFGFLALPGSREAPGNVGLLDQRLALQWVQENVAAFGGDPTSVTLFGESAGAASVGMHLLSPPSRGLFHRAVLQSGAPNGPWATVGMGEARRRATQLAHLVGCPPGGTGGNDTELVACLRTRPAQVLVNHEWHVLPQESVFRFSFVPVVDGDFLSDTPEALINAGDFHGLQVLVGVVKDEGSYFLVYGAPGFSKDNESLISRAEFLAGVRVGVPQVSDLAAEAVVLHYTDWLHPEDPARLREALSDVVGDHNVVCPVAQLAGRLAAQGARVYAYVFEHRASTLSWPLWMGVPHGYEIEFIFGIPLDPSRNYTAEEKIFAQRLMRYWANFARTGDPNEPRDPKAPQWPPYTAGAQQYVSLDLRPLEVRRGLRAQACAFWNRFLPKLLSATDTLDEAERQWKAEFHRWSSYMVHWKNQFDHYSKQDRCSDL

SMILES	activity change, negative = inhibition
CC(=O)O[C@@H]1C[C@@H]2CC[C@@]1(C)C2(C)C	0.482% (inactive)
C1CCC2(CCCCO2)OC1	-0.341% (inactive)
CC(C(=O)O)c1ccc2c(c1)Cc1cccnc1O2 (centres undefined)	-2.78% [at 53 µM] (inactive)
CCCCCO	-5.86% (inactive)
Cc1c(C(=O)NN2CCCCC2)nn(-c2ccc(Cl)cc2Cl)c1-c1ccc(Cl)cc1	-0.443% [at 53 µM] (inactive)
CC1CC(=O)CC(C)(C)C1 (centres undefined)	-0.619% (inactive)
CC(C)=CCC/C(C)=C/CC/C(C)=C/CCC(=O)OC/C=C(\C)CCC=C(C)C	-0.0573% [at 53 µM] (inactive)
NC[C@H]1O[C@H](O[C@H]2[C@H](O)[C@@H](O[C@H]3O[C@H](CO)[C@@H](O)[C@H](N)[C@H]3O)[C@H](N)C[C@@H]2N)[C@H](O)[C@@H](O)[C@@H]1O	-5.67% [at 10.5 µM] (inactive)
CCCCCCC(O)CO (centres undefined)	-2.16% (inactive)
CCCCCCCCCCCCCCCS(=O)(=O)Oc1ccccc1	1.45% [at 53 µM] (inactive)
Cc1ccc(C2OC[C@@H]3OC(c4ccc(C)cc4)O[C@H]([C@H](O)CO)[C@@H]3O2)cc1 (some centres undefined)	0.165% (inactive)
COc1cc(-c2nc(NC(=O)c3cc4cc(C)cc(C)c4n3CC(=O)O)sc2CCC2CCCCC2)c(OC)cc1Cl	6.1% (inactive)
CC[C@@]1(O)C(=O)OCc2c1cc1n(c2=O)Cc2c-1nc1ccccc1c2/C=N/OC(C)(C)C	1.18% [at 53 µM] (inactive)
C[Si](Cl)(c1ccccc1)c1ccccc1	-0.337% (inactive)
O=C(O)CCCc1ccccc1	-1.39% [at 53 µM] (inactive)
CCCCCCCCOCCCN	-0.306% (inactive)
CCCCOCCOC(=O)COc1nc(Cl)c(Cl)cc1Cl	-1.24% (inactive)
C=C1CC[C@H]2C[C@@H]1C2(C)C	-0.652% (inactive)
O=CC=C(c1ccccc1)c1ccccc1	-2.67% (inactive)
CN1CCCC(n2nc(Cc3ccc(Cl)cc3)c3ccccc3c2=O)CC1 (centres undefined)	-4.97% [at 53 µM] (inactive)

SMILES	activity change, negative = inhibition
NS(=O)(=O)Cc1noc2ccccc12	3.19% [at 53 µM] (inactive)
CCOC(=O)C(C)Oc1ccc(Oc2nc3ccc(Cl)cc3o2)cc1 (centres undefined)	-1.76% (inactive)
OCCC(O)CO (centres undefined)	1.38% (inactive)
CC1c2ccccc2CN1NC(=O)c1ccc(Cl)c(S(N)(=O)=O)c1 (centres undefined)	0.672% [at 53 µM] (inactive)
C=C(C)CCCC(C)CCO (centres undefined)	-0.443% (inactive)
ON(Cc1ccccc1)Cc1ccccc1	0.306% (inactive)
CCOC(=O)CC(C)C	1.02% (inactive)
N=C(N)S(=O)O	3.47% (inactive)
NC(=O)c1ccccc1[N+](=O)[O-]	-3.09% (inactive)
CC(C)CC(O)Cc1ccccc1 (centres undefined)	0.514% (inactive)
CCCC(=O)C(CC)Sc1ccoc1C (centres undefined)	-1.27% (inactive)
C=CC(C)(CCC=C(C)C)OC(=O)CC(C)C (centres undefined)	0.674% (inactive)
COC(=O)CC(C)=O	0.154% (inactive)
O=C1C(O)=C(O)C(=O)C(O)=C1O	4.99% [at 53 µM] (inactive)
CCC(OCCCOC)OC(C)=O (centres undefined)	0% (inactive)
CCN(CC)CCOc1ccc(Cc2ccccc2)cc1	0.17% [at 53 µM] (inactive)
CCOC(=O)c1ccccc1OC	0% (inactive)
CCCCCCCC/C=C/CCCOC(C)=O	-1.99% (inactive)
CC(S)C(C)S (centres undefined)	0% (inactive)
